From PubChem BioAssay (NCI)
About 83,000 compounds went through this panel and 20% of them were active in at least one assay; those are over-represented in the sample as a whole.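 Testing used 96-well plates and a 48-hour single-concentration exposure. Example: -40 means 40% of the starting cells died.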 Calls of active or inactive are those of the source. The calls were made as follows: active = growth percent below 10; inactive = the rest.

Columns and labels:
Assay in all cases: NCI-60 one-dose screen, 48 h (100 = growth as untreated, 0 = no growth, -100 = all killed)
Details in all cases: 10 µM unless noted
T-47D breast = test system: T-47D breast
BT-549 breast = test system: BT-549 breast
MDA-MB-435 melanoma = test system: MDA-MB-435 melanoma
SW-620 colon = test system: SW-620 colon
MCF7 breast = test system: MCF7 breast
HCT-116 colon = test system: HCT-116 colon
HCC-2998 colon = test system: HCC-2998 colon
KM12 colon = test system: KM12 colon

Measured: growth

CC(c1ccc(-n2cccn2)cc1)c1cnc(N2CCc3ccc(C(N)=O)cc3C2)s1 (stereo not given)
inactive: BT-549 breast 12% | MDA-MB-435 melanoma 40.4% | SW-620 colon 97.3% | MCF7 breast 37% | HCT-116 colon 40.6% | HCC-2998 colon 80.9% | KM12 colon 68.2%
active: T-47D breast 2.07%

CCN(CC)CCOC(=O)N1c2ccccc2Sc2ccccc21
inactive: T-47D breast 94% | BT-549 breast 92.1% | MDA-MB-435 melanoma 98.7% | SW-620 colon 94.4% | MCF7 breast 99.5% | HCT-116 colon 81.7% | HCC-2998 colon 102% | KM12 colon 99.3%

CCN(CC)CCCNC(=O)c1ccc(N)cc1
inactive: T-47D breast 102% | BT-549 breast 102% | MDA-MB-435 melanoma 108% | SW-620 colon 97.8% | MCF7 breast 95.1% | HCT-116 colon 94.8% | HCC-2998 colon 126% | KM12 colon 107%

CC1(C)N=C(N)N=C(N)N1c1cccc(CN)c1
inactive: T-47D breast 102% | BT-549 breast 94.6% | MDA-MB-435 melanoma 104% | SW-620 colon 98.4% | MCF7 breast 95.9% | HCT-116 colon 91.3% | HCC-2998 colon 100% | KM12 colon 101%

COc1cc2cc(Oc3ccc(NC(=O)Nc4cc(C(F)(F)F)cc(C(F)(F)F)c4)cc3)c(C)nc2cc1OCCN1CCCCC1
active: T-47D breast -39.7% | MDA-MB-435 melanoma -94.4% | SW-620 colon -84.4% | MCF7 breast -84.8% | HCT-116 colon -76.8% | HCC-2998 colon -94.5% | KM12 colon -78.5%
inactive: BT-549 breast 94.3%

CCCCC1COc2cccc3c(SCC(=O)N(C)c4cccc(Cl)c4)cc[n+]1c23 (stereo not given)
inactive: T-47D breast 107% | BT-549 breast 107% | MDA-MB-435 melanoma 120% | SW-620 colon 110% | MCF7 breast 94.3% | HCT-116 colon 104% | HCC-2998 colon 104% | KM12 colon 103%

CCCNCC(=O)Nc1ccc(C(=O)OC(C)(C)CC)cc1
inactive: T-47D breast 103% | BT-549 breast 77.4% | MDA-MB-435 melanoma 113% | SW-620 colon 105% | MCF7 breast 103% | HCT-116 colon 84.1% | HCC-2998 colon 99.9% | KM12 colon 104%

C[C@@H]1CC[C@@H]2[C@@H]1[C@H](OC(=O)/C=C/c1ccccc1)[C@]1(CCCOCCOCCOCCOC(=O)CCCC[C@@H]3SC[C@@H]4NC(=O)N[C@@H]43)C[C@@H](OC(=O)CO)[C@@]2(C)O1
inactive: T-47D breast 92.4% | BT-549 breast 99.4% | MDA-MB-435 melanoma 99.7% | SW-620 colon 102% | MCF7 breast 102% | HCT-116 colon 92.7% | HCC-2998 colon 104% | KM12 colon 102%

COc1ccc(/C=C(\C#N)n2nnc3ccccc32)cc1
active: MDA-MB-435 melanoma -40.1% | MCF7 breast 9.96% | HCT-116 colon 4.97% | HCC-2998 colon -2.35% | KM12 colon 1.79%
inactive: T-47D breast 50.1% | BT-549 breast 21.6% | SW-620 colon 12.8%

CC1(C)N=C(N)N=C(N)N1c1ccc(Cl)c(Cl)c1
inactive: T-47D breast 69.8% | BT-549 breast 42.9% | MDA-MB-435 melanoma 27.4% | SW-620 colon 43.1% | MCF7 breast 21.4% | HCT-116 colon 24.9% | HCC-2998 colon 20.8% | KM12 colon 38.8%

Nc1ccn(C2OC(F)(CO)C(O)C2F)c(=O)n1 (stereo not given)
inactive: T-47D breast 55.3% | BT-549 breast 44.4% | MDA-MB-435 melanoma 52.9% | SW-620 colon 52.1% | MCF7 breast 21.7% | HCT-116 colon 35.3% | HCC-2998 colon 48.3% | KM12 colon 59.2%

N#C/C=C(\c1ccc([N+](=O)[O-])cc1)n1nnc2cc(Cl)c(Cl)cc21
inactive: T-47D breast 28.5% | BT-549 breast 33.7% | HCC-2998 colon 19.9%
active: MDA-MB-435 melanoma 7.64% | SW-620 colon -34.8% | MCF7 breast 1.7% | HCT-116 colon -52.7% | KM12 colon -81.1%

CCOC(=O)Cc1csc2nc(-c3ccccc3)nn12
inactive: T-47D breast 92.9% | BT-549 breast 127% | MDA-MB-435 melanoma 113% | SW-620 colon 98.5% | MCF7 breast 96.5% | HCT-116 colon 98.2% | HCC-2998 colon 103% | KM12 colon 105%

N#Cc1cnn2c(-c3ccc(Cl)cc3)nc(NC3CC3)nc12
inactive: T-47D breast 82.4% | BT-549 breast 94.2% | MDA-MB-435 melanoma 96.8% | SW-620 colon 103% | MCF7 breast 78% | HCT-116 colon 93.8% | HCC-2998 colon 101% | KM12 colon 98.2%

CN1CCN(c2ccc3nc(/N=C/c4ccc5sc(-c6ccc([N+](=O)[O-])cc6)nc5c4)sc3c2)CC1
inactive: T-47D breast 96% | BT-549 breast 92.4% | MDA-MB-435 melanoma 102% | SW-620 colon 116% | MCF7 breast 94.7% | HCT-116 colon 107% | HCC-2998 colon 101% | KM12 colon 105%
